HPGD inh = blocks human HPGD enzyme activity | AID 894 | purified HPGD, NADH fluorescence kinetic, PGE2 substrate | P15428 | hit rate 4.3% among 150,000 | Potency, µM, inactives show at the highest dose activity change, negative = inhibition, usual class: inhibitors; further: potency means the concentration at half of the fitted maximal effect
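NADH formation kinetics: reaction with 30 uM PGE2 and 1 mM NAD+ (final), 20 nM enzyme, Tris-HCl pH 8 with Tween 20, after 15 min compound preincubation at room temperature. Fluorescence change, last versus first of five reads.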
ALDH1A1 inh = inhibitors of human aldehyde dehydrogenase 1A1; Potency, µM (series often up to 75.3 µM), for the others: top-dose activity, negative = inhibition, usual class: inhibitors; AID 1030; Purified ALDH1A1, NADH fluorescence, propionaldehyde substrate; hit rate 7.3% among 220,000; P00352;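 further: potency means the concentration at half of the fitted maximal effect; plate controls were no enzyme wells and a reference inhibitor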
Target sequence (P00352 whole entry, looked up): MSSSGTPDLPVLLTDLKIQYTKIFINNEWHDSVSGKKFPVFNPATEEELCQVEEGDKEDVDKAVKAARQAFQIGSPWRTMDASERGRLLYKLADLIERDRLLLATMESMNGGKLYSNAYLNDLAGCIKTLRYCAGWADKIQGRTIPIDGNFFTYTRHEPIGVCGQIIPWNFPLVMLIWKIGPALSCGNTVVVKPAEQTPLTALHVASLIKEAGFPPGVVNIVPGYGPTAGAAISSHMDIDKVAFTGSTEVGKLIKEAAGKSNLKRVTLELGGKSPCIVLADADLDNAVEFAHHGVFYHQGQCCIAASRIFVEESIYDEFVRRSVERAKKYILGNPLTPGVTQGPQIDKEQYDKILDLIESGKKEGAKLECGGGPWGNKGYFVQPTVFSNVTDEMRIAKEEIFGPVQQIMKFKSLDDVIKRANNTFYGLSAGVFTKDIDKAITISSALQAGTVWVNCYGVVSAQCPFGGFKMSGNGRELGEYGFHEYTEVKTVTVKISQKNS
IMPase cell inh = membrane-permeable compound that blocks inositol monophosphatase; P97697; CHO-M1 cells, IP1 accumulation, HTRF TR-FRET ratio; 120,000 tested, under 10 active; AID 901; inhibition (IP1 accumulation), % at 46.1 µM; active means well fitted curve in the direction sought with a large enough effect in the signal ratio, not every such curve was filed as active; inconclusive means small, poorly fitted or top-dose-only effect, or a change in a side signal; inactive means no such curve, though single readings can be large or run the other way; the % refers to the signal ratio;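 further: cells stimulated with carbachol in lithium chloride buffer; plate controls were DMSO basal wells for no effect and reference inhibitor wells for full effect; higher means more IMPase inhibition seen as more IP1 and lower FRET ratio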
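Measured: the HTRF emission ratio (665/620 nm) plus the 620 nm donor channel, each fitted to the Hill equation to give AC50. Cells were CHO-M1 given compounds up to 46 uM and a 30 min carbachol stimulation at 37C.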
Numbers without * were called inactive; i = inactive; ? = inconclusive; nt = not tested or not shown; [ ] = another dose, or the depositor's remark. Hits are enriched below; roughly 9% of the tested compounds scored in any of these assays. Unless noted, the call rests on the fitted dose curve; in most records, active means well fitted inhibition curve with a large enough effect (not every such curve was filed as active); inconclusive means small, poorly fitted or top-dose-only effect, or another doubt; inactive means no such curve, though single readings can be large or run the other way. Unless noted, on the % scale 0 is the no-effect control and ±100 the full control effect.

SMILES | HPGD inh | ALDH1A1 inh | IMPase cell inh
CN1CCN(c2ncc3nc(-c4cc(F)cc(F)c4)c(=O)n(-c4ccccc4)c3n2)CC1 | i | ? | nt
O=C1CCCN1CCCNCC(=O)N1c2ccccc2Sc2ccccc21 | 1% | 35µM* | 22
COc1ccc2c(c1)Cc1sc(NC(=O)c3ccccc3)nc1-2 | ? | ? | 3
Cc1ccc(CN=Cc2[nH]c3ccc(Br)c(Cl)c3c2O)cc1 | 28µM* | 0.4µM* | -12
N#Cc1c(-c2cccc(F)c2)cc(-c2ccccc2)nc1Br | 18µM* | -3% | -9
CCCN1C(=O)NC2(O)C(=O)c3ccccc3C12O (stereo unspecified) | nt | 2% | 0
COC(=O)c1ccc(CSC(=N)N)o1 | nt | 3% | nt
COc1ccccc1/C=C/C=N/n1c(-c2ccc(Cl)cc2)n[nH]c1=S | nt | 11µM* | nt
COc1cc(C(c2c(C)[nH][nH]c2=O)c2c(C)[nH][nH]c2=O)ccc1OS(=O)(=O)c1ccccc1 | -8% | 1.6µM* | -2
CCCNC(=O)CSc1nc2ccc(OCC)cc2s1 | nt | 3% | nt
Cn1cc(CN2CCN(c3ccccc3)CC2)c2ccccc21 | -9% | -1% | 16
COc1cc(S(=O)(=O)Nc2ccc(C)cc2)ccc1N=Cc1c(C)[nH]n(-c2ccc(C)cc2)c1=O | -17% | 1% | nt
Cc1c(Cl)cccc1NC(=O)CNCc1ccccc1F | nt | 0% | nt
CN(C(=O)CCn1c(=S)oc2ccccc21)c1ccc(F)cc1 | nt | 2% | nt
Cc1ccc(C)c(N2CCN(c3cnn(-c4nc5ccccc5s4)c(=O)c3Cl)CC2)c1 | ? | 0% | -6
c1cncc(CNc2nc(-c3ccoc3)nc3ccccc23)c1 | -6% | -2% | nt
COc1ccc(C(=O)N2CCN(Cc3ccc4c(c3)OCO4)CC2)cc1[N+](=O)[O-] | nt | 1.6µM* | nt
c1ccc(SC(Sc2ccccc2)c2ccc3c(c2)OCO3)cc1 | -2% | 0%[13.5 µM] | nt
O=S(=O)(Nc1cc(C(F)(F)F)ccc1N1CCOCC1)c1ccc2ccccc2c1 | -13% | ? | nt
O=C(CSc1ccc2c(c1)OCCO2)NCC1CCCO1 (stereo unspecified) | 16µM* | ? | 8
CCCOC(=O)c1ccc(NC(=O)CSC2=Nc3ccccc3C3CC=NN23)cc1 (stereo unspecified) | ? | 32µM* | 2
CC(=O)c1cccc(-n2nnnc2SCC(=O)Nc2cccc(NC(=O)c3ccco3)c2)c1 | -11% | ? | -10
COc1ccc(CNC(=O)C/C(C)=N/NC(=O)COc2ccc(C)cc2Br)cc1 | nt | 10µM* | nt
COc1ccc(NC(=O)COc2ccc(C(=O)NC3CCCc4ccccc43)cc2OC)cc1 (stereo unspecified) | -14% | 3% | nt
COc1ccc(OC)c(N(CC(=O)Nc2cccc(C(F)(F)F)c2)S(C)(=O)=O)c1 | nt | -4% | nt
SMILES | HPGD inh | ALDH1A1 inh | IMPase cell inh
CC1CCCC(NC(=O)CCCn2c(=S)[nH]c3ccccc3c2=O)C1C (stereo unspecified) | nt | -1% | nt
Cc1[nH]nc(SCC(=O)NCCc2ccccc2)c1[N+](=O)[O-] | nt | 2% | nt
O=S(=O)(CCN1CCN(C(c2ccccc2)c2ccccc2)CC1)C(F)(F)F | -6% | 0.35µM* | 20
CC12CN3CC(C)(CN(C1)C31C(=O)N(Cc3ccccc3)c3ccccc31)C2=O (stereo unspecified) | 4% | 7.9µM* | -3
O=S(=O)(Nc1nc2ccccc2nc1N1CCc2ccccc2C1)c1ccc(Br)cc1 | -23% | ? | nt
O=C1NNC(=O)C2C3C=CC(C4CC34)C12 (stereo unspecified) | -4% | 25µM* | 6
COc1ccc(-c2ccc(=O)n(CC(=O)NC3CCc4ccccc43)n2)cc1OC (stereo unspecified) | nt | -2% | nt
Cc1cccc(C)c1NC(=O)c1ccc(-c2ccc(Cl)cc2Cl)o1 | -14% | -8% | 3
CC1=C(C(=O)Nc2cccnc2)C(c2ccc(F)cc2)n2nc(-c3cccc(C)c3)nc2N1 (stereo unspecified) | nt | nt | 4
COc1cccc(/C=N/N2C(=O)NC3(CCCCC3)C2=O)c1O | -15% | ? | -2
CC1(C)CC(=O)c2sc(NC(=O)C3CC3)nc2C1 | -26% | 11µM* | -10
Cc1cccc(C)c1C(=NCCCN(C)C)c1ccccc1 | -2% | 5% | nt
Cc1ccc(CN(CC(=O)NC(C)(C)C)C(=O)CNC(=O)c2cccs2)cc1 | nt | 9% | nt
COC(=O)C(Cc1ccccc1)NC(=O)c1cc(S(=O)(=O)N(C)C)ccc1Cl (stereo unspecified) | nt | -3% | nt
Cn1cccc1CC(=O)N/N=C\c1cccs1 | ? | -9% | 7
C=Cc1c(C)/c2[n-]/c1=C\c1[n-]c(c(CC)c1C)/C=c1\[n-]c3c(c1C)C(=O)C(C(=O)[O-])C=3c1[n-]c(c(C)c1CCC(=O)[O-])\C=2.[Cu].[Na+].[Na+] (stereo unspecified) | 25µM* | ? | nt
NC1=C(O)C(=O)[C@H](c2c[nH]c3ccc(OCc4ccccc4)cc23)O1 | -7% | -6%[13.5 µM] | nt
CCN1CCCC(CO)(Cc2ccccc2)C1 (stereo unspecified) | nt | 6% | nt
Cc1cccc(-n2c(-c3csc4ccccc34)n[nH]c2=S)c1 | 14µM* | ? | nt
Cc1ccc(S(=O)(=O)N2CCN(C(=O)c3c(C)nn(-c4ccccc4)c3Cl)CC2)cc1 | -11% | -4% | -1
N#C/C(=C\c1ccco1)C(=O)Nc1ccc(S(N)(=O)=O)cc1 | nt | 8% | nt
Cc1ccc(NC(=O)CSc2ccc(-c3ccco3)nn2)cc1 | nt | 3.2µM* | nt
CCCCOc1ccc(C(=O)O)cc1 | -17% | 5% | -12
COc1ccc(Nc2oc(COc3ccc(C)cc3)nc2C#N)cc1 | 25µM* | ? | 7
COc1ccccc1OCc1ccc(C(=O)N/N=C/c2ccco2)cc1 | -3% | -2% | nt
SMILES | HPGD inh | ALDH1A1 inh | IMPase cell inh
O=C(c1cnccn1)N1CCC2(CC1)CN(c1ccccn1)C2 | -16% | ? | nt
COc1ccc(-c2ccc(SCC(=O)c3ccccc3)nn2)cc1OC | nt | 25µM* | nt
Cc1cc(C2CCCCC2)n(O)c(=O)c1 | -14% | 4% | 2[20.6 µM]
COCCNC(=O)CSc1nc2cc(OC)c(OC)cc2c(=O)n1CCc1ccc(S(N)(=O)=O)cc1 | nt | -3% | nt
OB(O)c1csc2ccccc12 | -5% | 0% | nt
CCCNC(=S)N1CCN(C(c2ccccc2)c2ccccc2)CC1 | -11% | ? | nt
O=C(NCc1ccc2c(c1)OCO2)c1cccc(F)c1 | 16µM* | -1% | 0
ClC(Cl)(c1nnnn1-c1ccccc1)c1nnnn1-c1ccccc1 | 3.2µM* | 1.1µM* | nt
O=C(c1ccc(-n2cccc2)cc1)N1CCCCC1 | nt | 32µM* | nt
Cn1c(C(=O)OCC(=O)NCC2CCCO2)cc2sccc21 (stereo unspecified) | 16µM* | -23% | -5
Nc1ccc(N=Nc2c(S(=O)(=O)O)cc3ccccc3c2S(=O)(=O)O)cc1 | -8% | 11%[13.5 µM] | nt
COc1ccc(NC(=O)C/C(C)=N/NC(=O)C(=O)Nc2cccc(Cl)c2C)c(OC)c1 | nt | 1.3µM* | nt
CC(Sc1ccc(Cl)cc1)C(=O)Nc1ccccc1-c1ccccc1 (stereo unspecified) | -17% | -8% | -5
COc1ccccc1C1CCN(c2ccc([N+](=O)[O-])c(OC)c2)CC1 | nt | 1% | nt
CC1Cc2ccccc2N1C(=O)CSc1nnnn1-c1ccc2c(c1)OCCO2 (stereo unspecified) | -12% | ? | 3
Nc1nc(Nc2ccccc2)nc2c1ncn2[C@@H]1O[C@H](CO)[C@H](O)[C@H]1O | -12% | -7% | nt
Cc1ccc(NC(=S)N(CCCN2CCC(C)CC2)Cc2ccco2)cc1C | nt | 3% | nt
COc1ccc(-n2nnnc2-c2cccnc2)cc1 | -3% | 8% | 6

Compound activity: PubChem, National Center for Advancing Translational Sciences (NCATS)
